Assay results: the supplement of paper PMC11732987, “Enantioselective OTUD7B fragment discovery through chemoproteomics screening and high-throughput optimisation” (Communications Chemistry, 2025)

Assays:
Experiment in all cases: log2 ratio of Biotin-Ahx-Ub-VS probe labelling (fragment/DMSO); higher = less target engagement (more negative = stronger competition), active = hit call of the paper (q ≤ 0.05, log2 ratio ≤ -1)
Details in all cases: compound concentration: 200 uM; treatment time: 3 h
USP34 = USP34 (UniProt Q70CQ2)
In short: (§1)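 HEK293T lysate, 495 µg per sample in Tris/CHAPS/IGEPAL buffer with protease inhibitors, was treated in triplicate with fragment at 200 µM or vehicle for 3 h and then with Biotin-Ahx-Ub-VS at 0.5 µM final for 1 h. Labelled DUBs were NeutrAvidin-enriched, digested with LysC and trypsin, and run by diaPASEF LC-MS/MS. Spectronaut label-free quantities were global-median-normalised, and values are average log2 fragment/vehicle ratios by unpaired t-test on proteins with ≥2 unique peptides.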

USP36 = molecular target: T1, USP36 (UniProt Q9P275)
T1 sequence (whole entry): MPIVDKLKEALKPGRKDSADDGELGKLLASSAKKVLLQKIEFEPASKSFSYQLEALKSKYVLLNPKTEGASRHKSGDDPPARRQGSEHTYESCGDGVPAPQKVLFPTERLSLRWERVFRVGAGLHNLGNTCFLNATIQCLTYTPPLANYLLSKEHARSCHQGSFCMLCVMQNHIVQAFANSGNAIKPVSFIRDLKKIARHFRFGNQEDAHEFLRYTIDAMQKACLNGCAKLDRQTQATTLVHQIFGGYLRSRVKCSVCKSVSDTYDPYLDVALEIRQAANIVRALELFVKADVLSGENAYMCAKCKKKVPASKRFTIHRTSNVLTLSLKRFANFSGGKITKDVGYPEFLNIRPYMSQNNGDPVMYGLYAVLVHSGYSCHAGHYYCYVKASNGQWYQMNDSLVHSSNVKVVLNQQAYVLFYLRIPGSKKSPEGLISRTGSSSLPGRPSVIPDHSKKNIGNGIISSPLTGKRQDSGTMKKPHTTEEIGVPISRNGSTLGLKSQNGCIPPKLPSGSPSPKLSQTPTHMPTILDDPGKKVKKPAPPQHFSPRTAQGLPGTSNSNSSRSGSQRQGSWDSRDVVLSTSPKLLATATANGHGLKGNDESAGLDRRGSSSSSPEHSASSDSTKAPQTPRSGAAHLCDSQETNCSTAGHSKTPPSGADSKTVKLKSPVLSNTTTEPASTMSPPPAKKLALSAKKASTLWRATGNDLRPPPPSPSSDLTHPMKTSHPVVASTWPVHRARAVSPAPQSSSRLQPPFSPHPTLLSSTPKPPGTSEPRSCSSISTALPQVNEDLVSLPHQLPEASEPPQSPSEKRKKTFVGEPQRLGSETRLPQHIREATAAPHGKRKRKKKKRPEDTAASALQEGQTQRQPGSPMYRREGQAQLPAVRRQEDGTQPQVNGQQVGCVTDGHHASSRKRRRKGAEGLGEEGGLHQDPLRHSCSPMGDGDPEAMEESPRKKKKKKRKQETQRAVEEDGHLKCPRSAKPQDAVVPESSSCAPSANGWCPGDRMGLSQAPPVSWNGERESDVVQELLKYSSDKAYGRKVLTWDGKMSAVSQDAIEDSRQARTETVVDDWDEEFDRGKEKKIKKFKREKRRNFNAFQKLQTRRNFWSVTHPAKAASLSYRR
In short: as §1

USP38 = molecular target: T2, USP38 (UniProt Q8NB14)
T2 sequence (whole entry): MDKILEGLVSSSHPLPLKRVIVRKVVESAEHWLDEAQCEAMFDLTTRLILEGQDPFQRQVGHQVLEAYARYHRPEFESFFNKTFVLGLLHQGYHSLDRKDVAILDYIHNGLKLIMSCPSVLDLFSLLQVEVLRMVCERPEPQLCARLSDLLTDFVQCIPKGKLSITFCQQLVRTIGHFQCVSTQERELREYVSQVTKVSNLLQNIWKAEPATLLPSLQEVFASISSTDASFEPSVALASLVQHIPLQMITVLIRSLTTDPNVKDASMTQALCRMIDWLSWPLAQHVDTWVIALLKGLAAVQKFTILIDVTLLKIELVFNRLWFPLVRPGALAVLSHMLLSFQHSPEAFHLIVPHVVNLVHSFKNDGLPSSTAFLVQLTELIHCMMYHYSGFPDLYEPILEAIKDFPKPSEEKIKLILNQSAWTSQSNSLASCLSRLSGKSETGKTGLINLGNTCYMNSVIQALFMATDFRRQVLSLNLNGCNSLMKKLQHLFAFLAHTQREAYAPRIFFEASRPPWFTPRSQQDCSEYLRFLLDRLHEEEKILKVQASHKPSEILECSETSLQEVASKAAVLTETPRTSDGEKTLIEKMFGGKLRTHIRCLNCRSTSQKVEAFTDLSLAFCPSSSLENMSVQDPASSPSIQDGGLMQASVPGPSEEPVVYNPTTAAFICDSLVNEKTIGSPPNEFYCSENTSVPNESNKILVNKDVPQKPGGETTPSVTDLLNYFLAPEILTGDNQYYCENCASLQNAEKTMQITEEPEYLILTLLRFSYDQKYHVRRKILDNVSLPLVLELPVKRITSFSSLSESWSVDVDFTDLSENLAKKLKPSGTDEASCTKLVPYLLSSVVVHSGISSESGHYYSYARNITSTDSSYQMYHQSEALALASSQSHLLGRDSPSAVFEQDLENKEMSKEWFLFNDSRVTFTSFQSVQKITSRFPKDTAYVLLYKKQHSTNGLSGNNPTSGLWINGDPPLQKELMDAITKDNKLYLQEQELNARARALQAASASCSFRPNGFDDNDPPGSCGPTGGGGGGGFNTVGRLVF
In short: as §1

USP39 = molecular target: T3, USP39 (UniProt Q53GS9)
T3 sequence (whole entry): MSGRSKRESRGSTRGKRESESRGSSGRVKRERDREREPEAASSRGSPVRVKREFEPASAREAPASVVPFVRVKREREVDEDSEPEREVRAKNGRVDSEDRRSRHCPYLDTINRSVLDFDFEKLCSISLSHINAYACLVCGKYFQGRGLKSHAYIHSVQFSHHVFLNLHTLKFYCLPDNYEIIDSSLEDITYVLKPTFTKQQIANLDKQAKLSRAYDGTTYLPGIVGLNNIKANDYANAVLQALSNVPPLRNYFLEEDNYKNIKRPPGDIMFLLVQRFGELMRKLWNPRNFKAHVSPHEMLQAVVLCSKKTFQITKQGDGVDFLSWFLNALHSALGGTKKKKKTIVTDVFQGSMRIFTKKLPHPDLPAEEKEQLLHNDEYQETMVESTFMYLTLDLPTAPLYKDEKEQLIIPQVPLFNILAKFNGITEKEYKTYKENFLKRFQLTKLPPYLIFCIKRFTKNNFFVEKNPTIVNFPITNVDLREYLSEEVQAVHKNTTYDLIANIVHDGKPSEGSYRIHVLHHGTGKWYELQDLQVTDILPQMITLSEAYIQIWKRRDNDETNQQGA
In short: as §1

USP4 = molecular target: T4, USP4 (UniProt Q13107)
T4 sequence (whole entry): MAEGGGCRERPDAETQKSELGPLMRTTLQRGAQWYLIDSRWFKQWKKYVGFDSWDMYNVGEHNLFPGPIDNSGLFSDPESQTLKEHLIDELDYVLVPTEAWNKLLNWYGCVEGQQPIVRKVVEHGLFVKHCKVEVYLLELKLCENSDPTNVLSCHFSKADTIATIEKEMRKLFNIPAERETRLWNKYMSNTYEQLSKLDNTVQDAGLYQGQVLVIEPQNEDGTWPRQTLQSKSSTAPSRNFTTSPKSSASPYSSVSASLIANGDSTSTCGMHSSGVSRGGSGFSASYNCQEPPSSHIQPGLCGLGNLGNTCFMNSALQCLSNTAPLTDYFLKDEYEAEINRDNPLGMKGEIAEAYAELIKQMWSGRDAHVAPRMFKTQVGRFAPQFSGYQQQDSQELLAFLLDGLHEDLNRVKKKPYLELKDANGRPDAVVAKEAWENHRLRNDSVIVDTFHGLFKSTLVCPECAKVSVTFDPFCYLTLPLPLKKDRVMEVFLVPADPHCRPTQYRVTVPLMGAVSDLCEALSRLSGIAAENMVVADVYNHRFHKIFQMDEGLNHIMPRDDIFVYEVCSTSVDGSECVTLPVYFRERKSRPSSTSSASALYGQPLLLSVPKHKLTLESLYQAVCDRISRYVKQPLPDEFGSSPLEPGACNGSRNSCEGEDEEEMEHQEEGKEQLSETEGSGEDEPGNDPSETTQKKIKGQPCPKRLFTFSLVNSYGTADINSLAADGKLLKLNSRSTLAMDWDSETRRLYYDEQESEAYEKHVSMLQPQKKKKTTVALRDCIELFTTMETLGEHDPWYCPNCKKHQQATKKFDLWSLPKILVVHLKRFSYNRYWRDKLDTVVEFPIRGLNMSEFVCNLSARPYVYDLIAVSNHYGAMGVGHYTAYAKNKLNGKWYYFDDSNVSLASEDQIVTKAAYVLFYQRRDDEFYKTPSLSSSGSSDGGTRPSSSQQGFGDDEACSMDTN
In short: as §1

Measured: log2 ratio of Biotin-Ahx-Ub-VS probe labelling

Chain of USP34 (Q70CQ2 whole entry, the tested form may be a part): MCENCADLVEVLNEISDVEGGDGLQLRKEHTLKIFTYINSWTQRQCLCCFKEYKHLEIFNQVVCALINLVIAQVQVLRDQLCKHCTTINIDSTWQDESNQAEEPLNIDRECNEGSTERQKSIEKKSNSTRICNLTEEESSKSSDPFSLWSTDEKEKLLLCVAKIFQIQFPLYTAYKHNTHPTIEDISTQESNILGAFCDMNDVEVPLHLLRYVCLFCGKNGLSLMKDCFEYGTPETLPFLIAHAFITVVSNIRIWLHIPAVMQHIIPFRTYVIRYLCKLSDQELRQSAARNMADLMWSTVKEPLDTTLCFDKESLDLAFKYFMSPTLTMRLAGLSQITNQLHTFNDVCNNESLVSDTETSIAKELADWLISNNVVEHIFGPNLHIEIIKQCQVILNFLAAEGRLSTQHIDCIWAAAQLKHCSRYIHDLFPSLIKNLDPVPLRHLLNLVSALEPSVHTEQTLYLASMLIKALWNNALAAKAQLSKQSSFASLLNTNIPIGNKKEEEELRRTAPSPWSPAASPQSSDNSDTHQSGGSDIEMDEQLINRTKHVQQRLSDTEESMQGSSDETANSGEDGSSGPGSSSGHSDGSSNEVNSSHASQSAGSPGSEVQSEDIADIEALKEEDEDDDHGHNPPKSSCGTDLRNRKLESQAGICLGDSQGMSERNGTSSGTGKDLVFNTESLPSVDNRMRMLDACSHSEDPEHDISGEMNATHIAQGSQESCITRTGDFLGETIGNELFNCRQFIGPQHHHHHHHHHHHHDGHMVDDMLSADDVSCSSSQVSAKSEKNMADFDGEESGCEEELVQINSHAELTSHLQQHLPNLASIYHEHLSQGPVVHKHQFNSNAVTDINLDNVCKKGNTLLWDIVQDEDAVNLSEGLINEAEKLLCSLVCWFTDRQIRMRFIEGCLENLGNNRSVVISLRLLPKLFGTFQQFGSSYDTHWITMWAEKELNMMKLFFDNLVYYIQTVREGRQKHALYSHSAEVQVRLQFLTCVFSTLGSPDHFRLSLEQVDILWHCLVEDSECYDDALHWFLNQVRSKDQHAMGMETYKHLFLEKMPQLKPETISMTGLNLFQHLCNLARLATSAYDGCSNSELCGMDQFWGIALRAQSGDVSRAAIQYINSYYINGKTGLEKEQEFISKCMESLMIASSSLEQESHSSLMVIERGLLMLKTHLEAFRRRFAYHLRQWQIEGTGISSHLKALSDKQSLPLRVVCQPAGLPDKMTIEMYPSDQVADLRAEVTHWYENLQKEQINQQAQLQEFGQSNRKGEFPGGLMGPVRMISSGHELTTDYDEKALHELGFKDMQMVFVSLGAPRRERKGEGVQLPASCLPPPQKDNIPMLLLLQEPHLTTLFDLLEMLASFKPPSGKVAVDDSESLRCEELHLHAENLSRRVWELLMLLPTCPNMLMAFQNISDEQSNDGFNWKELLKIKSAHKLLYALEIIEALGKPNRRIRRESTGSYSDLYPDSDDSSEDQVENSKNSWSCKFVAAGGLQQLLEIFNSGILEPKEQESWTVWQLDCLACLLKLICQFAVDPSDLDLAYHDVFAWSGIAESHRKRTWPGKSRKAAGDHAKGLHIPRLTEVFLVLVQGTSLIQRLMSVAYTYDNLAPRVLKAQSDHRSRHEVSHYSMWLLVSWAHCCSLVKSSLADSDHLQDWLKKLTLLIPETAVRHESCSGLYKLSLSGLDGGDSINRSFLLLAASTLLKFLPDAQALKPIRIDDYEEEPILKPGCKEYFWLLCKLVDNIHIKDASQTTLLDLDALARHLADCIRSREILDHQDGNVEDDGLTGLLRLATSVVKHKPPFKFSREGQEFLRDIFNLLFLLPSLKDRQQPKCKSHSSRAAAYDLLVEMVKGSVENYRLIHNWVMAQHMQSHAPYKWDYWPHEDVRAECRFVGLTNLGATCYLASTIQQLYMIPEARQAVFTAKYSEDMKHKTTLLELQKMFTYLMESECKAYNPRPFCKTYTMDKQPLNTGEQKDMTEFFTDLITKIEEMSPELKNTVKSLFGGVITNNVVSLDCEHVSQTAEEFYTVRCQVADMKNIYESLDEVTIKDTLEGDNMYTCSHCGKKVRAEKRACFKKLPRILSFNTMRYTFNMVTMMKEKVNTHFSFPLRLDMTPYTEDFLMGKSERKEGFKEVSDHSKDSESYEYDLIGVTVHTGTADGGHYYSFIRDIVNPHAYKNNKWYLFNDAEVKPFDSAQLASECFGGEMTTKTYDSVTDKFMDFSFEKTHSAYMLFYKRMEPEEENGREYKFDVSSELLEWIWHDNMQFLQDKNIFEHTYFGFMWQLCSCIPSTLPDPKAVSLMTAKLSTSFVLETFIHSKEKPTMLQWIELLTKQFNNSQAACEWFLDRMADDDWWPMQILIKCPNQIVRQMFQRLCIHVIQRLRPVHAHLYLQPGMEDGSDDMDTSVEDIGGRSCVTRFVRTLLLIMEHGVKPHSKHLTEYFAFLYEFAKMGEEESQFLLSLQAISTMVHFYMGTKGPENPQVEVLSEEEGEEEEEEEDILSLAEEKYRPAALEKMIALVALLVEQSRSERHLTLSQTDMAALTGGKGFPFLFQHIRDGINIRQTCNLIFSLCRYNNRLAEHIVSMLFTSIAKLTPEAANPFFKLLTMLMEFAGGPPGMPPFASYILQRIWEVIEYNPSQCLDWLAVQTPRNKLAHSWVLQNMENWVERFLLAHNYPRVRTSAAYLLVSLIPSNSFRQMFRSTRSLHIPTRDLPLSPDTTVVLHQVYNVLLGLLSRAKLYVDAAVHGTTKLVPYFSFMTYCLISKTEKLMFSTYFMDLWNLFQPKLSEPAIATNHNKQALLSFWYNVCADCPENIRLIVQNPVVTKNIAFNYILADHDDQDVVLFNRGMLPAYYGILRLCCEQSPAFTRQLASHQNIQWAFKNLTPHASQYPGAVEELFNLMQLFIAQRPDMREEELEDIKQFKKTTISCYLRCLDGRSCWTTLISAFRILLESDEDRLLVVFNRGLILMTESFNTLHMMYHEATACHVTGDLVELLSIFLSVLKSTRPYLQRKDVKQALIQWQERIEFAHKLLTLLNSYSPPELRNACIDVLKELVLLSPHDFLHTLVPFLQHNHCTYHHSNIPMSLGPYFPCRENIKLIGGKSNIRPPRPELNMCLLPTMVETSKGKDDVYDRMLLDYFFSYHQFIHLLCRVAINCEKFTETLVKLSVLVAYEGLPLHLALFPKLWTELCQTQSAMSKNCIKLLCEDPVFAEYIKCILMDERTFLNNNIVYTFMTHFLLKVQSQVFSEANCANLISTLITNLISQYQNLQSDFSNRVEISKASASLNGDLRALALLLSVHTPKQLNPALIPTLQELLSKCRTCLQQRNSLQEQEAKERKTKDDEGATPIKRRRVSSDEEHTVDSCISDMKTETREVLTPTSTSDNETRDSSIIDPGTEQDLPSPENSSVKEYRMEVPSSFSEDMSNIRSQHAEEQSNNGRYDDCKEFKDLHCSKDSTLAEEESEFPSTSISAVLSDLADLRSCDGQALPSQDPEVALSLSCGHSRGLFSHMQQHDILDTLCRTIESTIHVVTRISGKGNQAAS

O=C(CCl)NCCC1COCCO1 (stereo not given)
inactive: USP34 -0.0886 | USP36 -0.0548 | USP38 -0.0125 | USP39 0.0236 | USP4 -0.00705
